The values below come from PubChem BioAssay (NCI).

This is part of a sample that, as a whole, favours compounds with a hit. Of some 83,000 tested, about 20% had one in any assay.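 The endpoint reported here, percent growth, reads 100 for growth as untreated, 0 for no net growth and -100 for all cells dead.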 Values without a mark were called inactive. Calls of active or inactive are those of the source.

The test concerns KM12 colon. Kind of test: NCI-60 one-dose screen, 48 h (100 = growth as untreated, 0 = no growth, -100 = all killed). As to conditions: 10 µM unless noted. Here is the method: Growth inhibition of the KM12 human tumor cell line is measured as a screen for anti-cancer activity. Cells are grown in 96 well plates and exposed to the test compound for 48 hours. Compounds are tested at a single concentration, which is 10^-5 M for most compounds. The reported endpoint is percent growth (GI% or GIPRCNT), where numbers from 0 - 100% represent growth inhibition, and numbers from -100% - 0 represent cell death. For example, a value of 40 represents 60% growth inhibition. A value of 0 means no net growth occurred over the course of the experiment. A value of -40 indicates 40% of cells at the beginning of the experiment died by the end of the experiment. A value of -100 means all cells are dead at the end of the experiment.
NCI-60 Human Tumor Cell Lines Screen was performed using the standard one-dose NCI protocol, which is described in more detail at https://dtp.cancer.gov/discovery_development/nci-60/default.htm.
Compounds with GIPRCNT values below 10 were considered active. Activity score was based on GIPRCNT using the following formula: […]
Score is 0 for GIPRCNT values of 100 or above, 50 for GIPRCNT values of 0, and 100 for GIPRCNT values of -100.
`Cn1ncc2c(Nc3ccc(Br)cc3)nc(Nc3ccc(Br)cc3)nc21`: the growth was 37.1%. The result for `CNC(=O)c1cc(Oc2ccc3nc(Nc4cc(Cl)cc(Cl)c4)ccc3c2)ccn1` reads 30.2%; that for `C(=C\c1nc2ccccc2[nH]1)/c1nc2ccccc2[nH]1`, 98.1%; that for `C=C(C)[C@@H]1CC[C@]2(CNCCO)CC[C@]3(C)[C@H](CC[C@@H]4[C@@]5(C)CCC(N)[C@@](C)(CO)[C@@H]5CC[C@]43C)[C@@H]12` (stereo not given in full), -2.9% (active). The result for `O=C(Oc1ccc([N+](=O)[O-])cc1)c1ccc(CBr)cc1` reads 103%; that for `NC(=O)c1c(NC(=O)c2ccc(C(F)(F)F)cc2Cl)sc2c1CCC(=O)C2`, -56.7% (active); that for `Oc1[nH]c2ccccc2c1/C=c1/cc2c(c(-c3ccc(F)cc3)n1)=Nc1ccccc1-2`, 14.6%.

As to `O=C(CC1Sc2ccccc2NC1=O)NNc1ccc(F)cc1` (stereo not given), the growth is 77.4%.

Regarding `CSc1nc2sc3cc(Cl)ccc3n2c(=N)c1C#N`, the growth is 19.8%. The result for `COc1cc2c(c(OC)c1OC)C(=O)/C(=C/c1cc(C)c(O)c(C)c1)S2` reads 20.9%; that for `C=C1c2c(C)nn(-c3ccc(O)cc3)c2N(C)C23C[C@@H]1C1(C)c4c(C)nn(-c5ccc(O)cc5)c4N(C)C(C)(C[C@H]12)C3` (stereo not given in full), 21.2%. The result for `CCN(CC)CCOC(=O)N1c2ccccc2Sc2ccccc21` reads 99.3%; that for `CCCc1nc2ccccn2c1Nc1ccc(C(=O)NO)cc1`, 97.1%; that for `CN(C)c1ccc(/C=C2\C=C(c3ccccc3)N(CCc3ccccc3)C2=O)cc1`, 89.8%.

Regarding `C/C(Cc1ccc(Cl)cc1)=C(/c1ccc(Cl)cc1)c1ccc(OCCN(C)C)cc1`, the growth was 27.9%. The value for `CCCCCCCCc1cc[n+](CC(=O)c2ccc(Br)cc2)cc1` was -56.8% (active); that for `Fc1ccc(Nc2nc3nonc3nc2Nc2ccc(F)cc2)cc1` was 3.91% (active). For the molecule `O=C(NCCN1CCC(O)CC1)c1cc2c(o1)C(=O)c1ccccc1C2=O`, the growth is -89.3% (active).

Regarding `COc1ccc(-n2nnc(C(=O)NCCc3c[nH]c4ccc(F)cc34)c2C)cc1`, the growth was 103%. The result for `C=C1c2c(C)nn(-c3ccc(S(N)(=O)=O)cc3)c2N(C)C23CC1C1(C)c4c(C)nn(-c5ccc(S(N)(=O)=O)cc5)c4N(C)C(C)(CC12)C3` (stereo not given) reads 33.1%; that for `CCOC(=O)c1ccc(NC(=O)CCCN(CC)CC)cc1`, 104%.

In the case of `CCC(C)NCc1ccccc1` (stereo not given), the growth was 100%. `Cc1c(Cl)cccc1NS(=O)(=O)c1ccccc1`: the growth was 116%. The value for `O=[N+]([O-])c1ccc(-c2cc3c(Nc4ccc(Cl)c(C(F)(F)F)c4)ncnc3s2)cc1` was 10.9%; that for `COc1ccc2c(c1)/C(=C\c1sc(=S)[nH]c1O)C(C(=O)O)=N2` was 99.6%. The result for `Cc1ccc(/C(=N\N=C(N)N)c2ccccc2)cc1` reads 2.94% (active); that for `Cc1nc(Nc2ccc(NC(=S)Nc3ccccc3)cc2)nc2nc(Nc3cccc(Cl)c3)[nH]c(=O)c12`, 106%; that for `N=C(N)c1ccc(-c2ccc(-c3ccc(Cl)c(Cl)c3)o2)nc1`, -15% (active). The result for `CCN(CC)CCCNC(=O)c1ccc(N)cc1O` reads 106%; that for `O=C(Nc1ccccc1)c1sc(-c2cccc(C(F)(F)F)c2)cc1O`, 92.3%; that for `CCCn1nc(-c2ccccc2)c2c(-c3ccccc3)onc2c1=O`, 60%. For the molecule `CCOC(=O)c1c(C)nc2c(c1N)/C(=C/c1ccc(OC)cc1)C(=O)N2Cc1ccc(F)cc1`, the growth is -59.7% (active). On to `CCn1c(Sc2nnc(NC(=O)CCN3CCCC3)s2)nc2c1c(=O)n(C)c(=O)n2C`, for which the growth is 109%. On to `OC(CBr)c1ccnc2ccccc12` (stereo not given), for which the growth was 99.3%.

In the case of `Cc1ccc(C)c2c1C(=O)OC2=O`, the growth was 109%. With `O=C(/C=C/C12c3ccccc3C(c3ccccc31)C1C(=O)N(c3ccc(Cl)cc3)C(=O)C12)c1ccccn1` (stereo not given), the growth is -60.8% (active). The value for `CCNCCNc1cc(-c2cccc(C(F)(F)F)c2)c(C#N)c2nc3ccccc3n12` was -75.6% (active).

`CC1=CC(=O)C(C(C)C)=CC1=Nc1cc(Br)c(O)c(Br)c1`: the growth was -1.83% (active). Take `O=c1ccn(C2OC(F)(CO)C(O)C2F)c(=O)[nH]1` (stereo not given): the growth is 104%. On to `CCOc1cc(C2C(Cl)C(=O)N2n2cnnc2)ccc1O` (stereo not given), for which the growth was 99.1%.
